We go through 78 compounds from PubChem BioAssay AID2174 (The Scripps Research Institute Molecular Screening Center, 2009).

For orientation: inhibition means the change of the read-out against control, counted positive when it falls.

In all, about 320,000 compounds went through this assay and about 500 (0.16%) were called active.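 How the source made its calls: active means inhibition above the mean of all tested compounds plus 3 SD, set per campaign (cut at about 14% in these data); inactive means the rest.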 The sample as a whole holds a higher share of actives than the screen did.

The target in this test is Acyl-protein thioesterase 1 (Homo sapiens) (UniProt O75608). Briefly: LYPLA1 inhibitors, primary screen, counter-screen for PME1 inhibitor project, biochemical, fluorescence polarization, FP-Rh probe ABPP (AID 2174).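 Further: inhibitors block serine hydrolase probe labeling of LYPLA1 so polarization falls; 0% = enzyme with DMSO and 100% = wells lacking LYPLA1.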 The following applies: recombinant LYPLA1, FP-Rh probe fluorescence polarization; at 5.9 µM; active compounds read high.
Sequence of Acyl-protein thioesterase 1 (Homo sapiens) (O75608 whole entry, looked up): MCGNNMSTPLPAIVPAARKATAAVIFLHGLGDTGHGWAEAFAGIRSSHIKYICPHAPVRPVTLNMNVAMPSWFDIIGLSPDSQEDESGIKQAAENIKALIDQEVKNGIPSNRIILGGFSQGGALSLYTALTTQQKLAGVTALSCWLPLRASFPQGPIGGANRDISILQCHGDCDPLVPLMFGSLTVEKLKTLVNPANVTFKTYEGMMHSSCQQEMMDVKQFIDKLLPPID
With `CCCCn1c(N)c(N(CCC(C)C)C(=O)c2ccc([N+](=O)[O-])o2)c(=O)[nH]c1=O`, the inhibition was -7.18% (inactive).

In the case of `CCCc1ccc(OCC(O)CN2CCN(C(=O)OCC)CC2)cc1` (stereo not drawn), the inhibition was 2.73% (inactive). Next, `Cc1cccc(-n2c(SCC(N)=O)nc3c(c2=O)C2(CCCCC2)Cc2ccccc2-3)c1`: -3.86% (inactive); `CN=C1SC(C(=O)O)CC(=O)N1C` (stereo not drawn): -2.92% (inactive); `O=c1c(-c2cccc(Cl)c2)c[nH]n1-c1ccccc1`: -3.25% (inactive). `CC(C)c1ccc(S(=O)(=O)N2CCN(C(=O)CN3C(=O)NC(C)(c4ccccc4)C3=O)CC2)cc1` (stereo not drawn): the inhibition is 0.26% (inactive).

Turning to `COc1cccc(CNS(=O)(=O)c2csc(C(N)=O)c2)c1`, the inhibition was -2.15% (inactive).

As for `CC(C)(CNC(=O)CNC(=O)C1CCCCC1)N1CCOCC1`, the inhibition was -3.79% (inactive). For `O=C(COc1ccc(Cl)cc1)N1CCN(S(=O)(=O)c2ccc(Cl)cc2)CC1`, the inhibition is -0.66% (inactive). Take `O=c1[nH]n(-c2ccc([N+](=O)[O-])cc2)c(=O)c2ccccc12`: the inhibition is 22.9% (active). Regarding `COc1ccccc1C(=O)NC(CCSC)C(=O)NNC(=O)c1ccccc1C` (stereo not drawn), the inhibition is 2.08% (inactive). With `COc1ccc2c(c1)[C@H]1[C@H](CO2)[C@H](c2ccccc2)[C@]2(C)C(=O)Nc3cc(F)c(F)cc3C(=O)N12`, the inhibition is -14.6% (inactive). Next, `COc1ccccc1N1CC(C(=O)NCCN2C(=O)S/C(=C\c3cccnc3)C2=O)CC1=O` (stereo not drawn): -0.75% (inactive).

In the case of `O=C(NCc1ccccc1)[C@H]1C[C@@H]1[C@H](NP(=O)(c1ccccc1)c1ccccc1)c1ccccc1`, the inhibition is -4.27% (inactive). For `CCn1cc(-c2cc(C(=O)O)on2)c(C)n1`, the inhibition was -0.98% (inactive).

`CC(=O)Nc1ccc(N2C(=O)C3C4CC(=O)C(c5ccccc54)C3C2=O)cc1` (stereo not drawn): the inhibition was 1.72% (inactive). Next, `C/C(Cn1nnc2ccccc21)=N\OC(=O)c1cc(F)c(F)cc1Cl`: -3.21% (inactive); `CCCCN(C(=O)/C=C/c1ccco1)c1c(N)n(CC(C)C)c(=O)[nH]c1=O`: -1.43% (inactive). As for `O=C(CSc1nnc(-c2ccoc2)o1)N1CCOCC1`, the inhibition is -2.17% (inactive). For the compound `CCNC(=O)CC1C(=O)N(c2ccc(F)cc2)C(=O)N1Cc1cccs1` (stereo not drawn), the inhibition was 1.31% (inactive).

Consider `CC(=O)N1CCN(C(=O)c2cc(-c3ccc(Cl)s3)nc3ccccc23)CC1`, for which the inhibition is -4.07% (inactive). Next, `CCn1c(SCC(=O)NC2CC2)nnc1-c1ccccn1`: -1.31% (inactive). Next, `O=C(NCc1ccccc1Cl)C1CCN(c2ncnc3c2nc2n3CCCCC2)CC1`: 3.58% (inactive); `COc1ccc(/C=C(\NC(=O)c2ccccc2)C(=O)NCCN2CCOCC2)cc1OC`: -3.08% (inactive). In the case of `O=C(Nc1cccc(Cl)c1)c1cncn1-c1ccc(F)cc1` it was -4.38% (inactive); in that of `CC1(C)CC(=O)C/C(=N\NC(=O)c2cccs2)C1`, -2.89% (inactive); in that of `C=CCSC(CC)(CC)C(N)=O`, 6.47% (inactive). Regarding `CCOc1ccc(C(=O)NC(=S)Nc2ccc(NC(=O)C(C)C)cc2)cc1[N+](=O)[O-]`, the inhibition is 2.01% (inactive).

On to `CCOc1ccc(C(=O)NC(=S)Nc2ccc(N3CCOCC3)c(Cl)c2)cc1[N+](=O)[O-]`, for which the inhibition was 19.9% (active). As for `COc1cccc(/C=C/C(=O)OCC(=O)N2CCCc3ccccc32)c1`, the inhibition is -0.36% (inactive). Next, `CCOC(=O)c1c(/N=C/c2cc(C)ccc2O)sc2c1CCC2`: -3.88% (inactive). In the case of `O=S(=O)(NCCCN1CCOCC1)c1ccc(F)c(Cl)c1` it was 2.43% (inactive); in that of `Cc1ccc(OCC(=O)Oc2ccccc2[N+](=O)[O-])cc1`, 1.05% (inactive); in that of `Cc1cc(OCC(=O)N2CCN(c3ncccn3)CC2)ccc1Cl`, -2.47% (inactive).

With `CCCCCCCCCCCC(=O)O`, the inhibition is 1.07% (inactive).

Regarding `COc1ccc(N2CC(C(=O)NCCN3C(=O)S/C(=C\c4cccnc4)C3=O)CC2=O)c(OC)c1` (stereo not drawn), the inhibition is 67.3% (active). In the case of `Cn1c(=O)c2c(nc(N/N=C/c3cccs3)n2Cc2ccc(Br)cc2)n(C)c1=O` it was 4.08% (inactive). Next, `Cc1ccc(N2CCN(/N=C/c3cccs3)CC2)cc1`: 2.05% (inactive). In the case of `Cc1ccc(S(=O)(=O)N2CCC(C(=O)N[C@@H](C)C(=O)NCc3ccccc3)CC2)cc1` it was -4.86% (inactive); in that of `O=C(CN1CCN(c2cccc(Cl)c2)CC1)Nc1ccc(S(=O)(=O)N2CCOCC2)cc1`, 18.1% (active); in that of `CCOC(=O)c1cc2cc(-c3c(C(=O)OCC)oc4cc(O)cc(O)c4c3=O)ccc2o1`, 9.58% (inactive). On to `C=CCNC(=O)c1sc(SC)cc1-c1ccc(Cl)cc1`, for which the inhibition is 21.3% (active). In the case of `Nc1nc(SCC(=O)NNc2c(Cl)cc(Cl)cc2Cl)n[nH]1` it was 2.34% (inactive); in that of `CC(C)(C)NC(=O)COc1ccc(CNc2ccc3[nH]c(=O)[nH]c3c2)cc1`, -1.08% (inactive); in that of `O=C(c1ccco1)N1CCN(CC(=O)N(C2CCCCC2)C2CCS(=O)(=O)C2)CC1` (stereo not drawn), 5.75% (inactive). In the case of `CCc1[nH]nc(C(=O)N2CCCC(CO)(Cc3ccc(F)cc3F)C2)c1C` (stereo not drawn) it was -0.39% (inactive); in that of `CCOc1ccc(S(=O)(=O)N2CCCCC2)cc1NC(=O)CN1CCCC1c1cccs1` (stereo not drawn), -2.05% (inactive). In the case of `O=C(NC1CC1)C1=C[C@H](c2c[nH]c3ccccc23)C[C@H](OCc2ccc(CO)cc2)O1` it was 0.98% (inactive). Turning to `CC(CC(=O)C1C(C)C=CCC1(C)C)NNC(N)=O` (stereo not drawn), the inhibition is 0.24% (inactive). In the case of `COc1ccccc1N1CCN(C(=O)c2ccc(Cl)c(S(=O)(=O)N3CCCC3)c2)CC1` it was 1.54% (inactive); in that of `Cc1ccc(OCc2cc(C(=O)N(C)CCc3ccccc3)no2)cc1C`, 2.48% (inactive). Consider `Cc1ccccc1NC(=O)NC1(C(=O)N2CCCC2)CCCCC1`, for which the inhibition is 5.72% (inactive). In the case of `CCCCCOc1ccc(/C=C/C(=O)NCCc2nc3ccccc3[nH]2)cc1OC` it was -8.82% (inactive); in that of `COc1ccc(CCNC(=O)CSc2nc(-c3ccc(OC)c(OC)c3)ccc2C#N)cc1`, -12.1% (inactive). Next, `Cc1ccccc1C(=O)NC(=S)NC1CC1`: -2.2% (inactive); `COC(=O)[C@@H]1CC[C@H](C)[C@@H](c2ccc(C)cc2)N1C(=O)c1ccc(/C=N/O[C@H](C)c2cn([C@@H]3COC[C@H]3O)nn2)cc1`: -1.13% (inactive). In the case of `CCCCn1c(N)c(N(CC(C)C)C(=O)CN(C)S(=O)(=O)c2ccc(F)cc2)c(=O)[nH]c1=O` it was -3.12% (inactive); in that of `Cc1cc(-c2ccccc2)nc(N2CCC(C(=O)NC34CC5CC(CC(C5)C3)C4)CC2)n1`, -0.18% (inactive); in that of `O=c1[nH]n(-c2cccc(Cl)c2)c2ncccc12`, 29.8% (active). For the compound `CCN1CCN(CCNC(=O)c2ccc3c(c2)NC(=O)/C(=C\c2ccc(OC)c(OC)c2)S3)CC1`, the inhibition was 24.7% (active). Next, `COc1ccccc1C(CNC(=O)c1cccc(S(=O)(=O)Nc2ccc(F)cc2)c1)N(C)C` (stereo not drawn): -0.85% (inactive). In the case of `COc1ccc(CNC(=O)C(=O)NCC2OCCN2C(=O)c2ccc(OC)cc2)cc1` (stereo not drawn) it was -3.36% (inactive); in that of `Cn1ccc(=NC=C(C#N)C#N)c2ccccc21`, -3.88% (inactive). In the case of `NC(=O)C1(N2CCCCC2)CCN(C2CC(=O)N(Cc3ccc(N4CCCC4=O)cc3)C2=O)CC1` (stereo not drawn) it was 2.22% (inactive); in that of `CC[N+](C)(CC)CCC[n+]1c(-c2ccccc2)c2cc(N)ccc2c2ccc(N)cc21`, 60.1% (active); in that of `CCN(Cc1ccccc1)S(=O)(=O)c1cc(C(=O)O)ccc1OC`, -4.32% (inactive).

With `CCOC(=O)c1nnn2c1nc(N1CCN(c3ccccc3)CC1)c1ccccc12`, the inhibition is -0.46% (inactive). Next, `C=C(C)CSc1nc(N)c2c3c(sc2n1)CCC3`: -2.73% (inactive); `C=CCNC(=S)NNC(=O)c1cc(Cl)ccc1OC`: 1.08% (inactive). `CCOC(=O)NN1C(=O)c2ccccc2NC1c1ccccc1O` (stereo not drawn): the inhibition was 2.15% (inactive). Next, `O=c1[nH][nH]c(C(F)(F)F)c1C=NCc1ccccc1Cl`: 1.78% (inactive); `Cc1c(Nc2nc3ccccc3nc2NS(=O)(=O)c2cccs2)c(=O)n(-c2ccccc2)n1C`: -0.16% (inactive).

Take `CN1CCN(C(=O)N2c3ccccc3CCc3ccccc32)CC1`: the inhibition was 3.26% (inactive). As for `COc1cccc(C(C(=O)NC2CCCC2)N(C(=O)c2ccco2)c2cccc(C(C)=O)c2)c1OC` (stereo not drawn), the inhibition was 0.23% (inactive). Consider `COc1cccc(NC(=O)N2CCCC2C(=O)NC2CCCCC2)c1` (stereo not drawn), for which the inhibition was 15.1% (active). Next, `O=C(Cc1ccccc1F)NC1CCSc2ccccc21` (stereo not drawn): -2.96% (inactive); `Cc1[nH]c2ccc(C(=O)N3CCN(C)CC3)cc2c1C`: 2.14% (inactive). Next, `COc1cccc(-c2nc(CS(=O)CC(=O)NCc3ccc(F)cc3)c(C)o2)c1` (stereo not drawn): 1.75% (inactive).
